Assays:
Test in all cases: PBM binding z-score (relative to random genomic background probes); higher = stronger binding; sequences stand for … in GC…GCGATTGACAGCGTAGAATGAAGG
[1] = tested on: PPARg:RXRa DBDmut IVT, anti-RXR (DBD mutation: RXRa K156A/R161A, NR concentration 270 nM, RXRa partner concentration 90 nM)
In short: (§1)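 Each nuclear receptor dimer, without ligand, was incubated for 1 h on custom Agilent 4×180K protein-binding microarrays. Binding was detected with antibodies against each partner (one per run), and scanned fluorescence was regression-normalized. The binding z-scores are referenced to random human genomic background probes.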

[2] = tested on: PPARg:RXRa IVT, anti-PPARg (NR concentration 270 nM, RXRa partner concentration 90 nM)
In short: as §1

[3] = tested on: PPARg DBDmut:RXRa IVT, anti-PPARg (DBD mutation: PPARg1 K132A/R137A, NR concentration 270 nM, RXRa partner concentration 90 nM)
In short: as §1

[4] = tested on: PPARg DBDmut IVT, anti-PPARg (DBD mutation: PPARg1 K132A/R137A, NR concentration 270 nM)
In short: as §1

[5] = tested on: PPARg homodimer (NR concentration 180 nM)
In short: as §1

[6] = tested on: PXR:RXRa (NR concentration 270 nM, RXRa partner concentration 90 nM)
In short: as §1

[7] = tested on: PXR homodimer (NR concentration 270 nM)
In short: as §1

[8] = tested on: RARa:RXR (NR concentration 270 nM, RXRa partner concentration 90 nM)
In short: as §1

[9] = tested on: RARa homodimer (NR concentration 270 nM)
In short: as §1

[10] = tested on: RARb:RXRa (NR concentration 270 nM, RXRa partner concentration 90 nM)
In short: as §1

Sequence | PBM binding z-score [1] | PBM binding z-score [2] | PBM binding z-score [3] | PBM binding z-score [4] | PBM binding z-score [5] | PBM binding z-score [6] | PBM binding z-score [7] | PBM binding z-score [8] | PBM binding z-score [9] | PBM binding z-score [10]
ACAGACAGGTGAGTGACGGTAACTCAGCTGGACG | 0.522 | 0.563 | 0.246 | 0.557 | -0.526 | -0.527 | -0.705 | -0.525 | -0.487 | 0.377
ACTAGCTGGTCAGCTGAGGTCACACACAATTCGG | 0.832 | 1.83 | 0.106 | -0.428 | 2.22 | 5.58 | 1.11 | 4.93 | 0.527 | 3.69
CCGACTGTGGCAAGGTTACCATAACGCACAGCCA | 1.15 | 0.507 | -0.345 | -0.505 | 0.63 | 0.176 | 0.241 | 0.594 | 0.511 | 0.885
GCTAGCAGGCCATGTGGGTCACTCAATGACGGGC | 2.25 | 3.4 | -0.133 | -0.744 | -0.23 | 0.289 | -0.533 | 0.567 | -0.664 | 1.26
TCATATAGGTAATTGCTAGGTGAAAGTCCGATCT | 4.13 | 2.91 | 0.632 | 1.27 | 0.408 | 0.515 | 0.224 | 0.757 | 0.784 | 0.345
ACTATTAGTTGAGACGCGGGCAACCGATAGGTTG | -0.288 | -0.175 | 0.481 | 0.188 | -0.291 | -0.299 | -0.208 | -0.588 | -0.0314 | 0.15
AGAACGAGGGCAATGACTTGATAGCACGGGTGGC | 3.17 | 2.49 | 0.669 | -0.215 | 0.348 | 0.345 | 0.000958 | 0.436 | -0.218 | 2.11
TAGCCTAGGTCAGATCGGGCCAGTATCCGCTATA | 0.546 | 1.41 | -0.474 | -1.24 | 0.0691 | 0.834 | -0.885 | 1.1 | -1.32 | 3.02
CGTCCAAGGTCAGCAGGCCAGTGAAAGCGACGTG | 2.35 | 2.56 | -0.196 | -0.403 | 1.55 | 2.26 | -0.0334 | 3.14 | 0.266 | 5.01
TCTTGTAGATTAAAGGTTAAGAAAGCCGAAGCCT | 1.85 | 2.24 | 0.866 | 0.455 | 1.17 | 1.13 | 0.203 | 2.09 | 1.4 | 1.53
CGTATTAGTTGACCATAAGGGCAACCGAAGCTCG | 0.0759 | 0.784 | 0.0678 | -0.147 | 1.44 | 0.388 | 0.0683 | 0.881 | 0.774 | 1.26
CCTACTGGGCCAATGGTCATTGATTCCAATGCTC | 3.79 | 4.11 | 0.147 | -0.523 | -0.104 | -0.581 | -0.689 | -0.388 | -0.588 | 0.311
CAATCTAGGTCAAGAGGTCAAAGTCCGCTTCCCG | 8.4 | 8.71 | 5.68 | 4.57 | 9.94 | 6.5 | 3.63 | 8.3 | 5.1 | 5.36
TCATATAGGTAGAGGTGAAAGTCGAACGATATGA | 2.29 | 2.16 | 2 | 0.275 | 0.614 | 0.78 | 0.269 | 1.22 | 0.173 | 1.31
TCATATAGGTAAATACTAGGTGAAAGTCCGATCT | 4.28 | 4.37 | 1.5 | 1.37 | 1.15 | 0.747 | 0.389 | 1.15 | 1.65 | 0.482
TTACCAAGGTGAAATGTCGTTGATGCACGCCTTG | 2.04 | 2.84 | 0.312 | 0.465 | 0.892 | 0.271 | -0.455 | 0.706 | -0.394 | 1.44
CGAACTAGATCAAGGACAGTGAATCTCCGCACGC | 1.97 | 0.649 | -0.11 | -0.153 | 0.0368 | -0.495 | -0.0304 | -0.24 | 0.262 | 0.0814
CCTTACGGGTCACTGACAGGTTGTAGCATTTGGA | 3.45 | 3.69 | 0.239 | -0.219 | 2.3 | 3.28 | -0.0802 | 4.11 | 0.949 | 3.79
TCTCGGAGGACACGAGAGGTCAGAGCTCGACATC | 1.28 | 1.31 | -0.0103 | -0.495 | 1.51 | 3.78 | 0.385 | 3.56 | -0.143 | 3.84
CCTTACGGGTCACTCCAGGTTATCGCATCGGAGT | 2.41 | 3.83 | -0.0167 | -0.117 | 1.35 | 4.65 | 0.118 | 3.01 | 0.208 | 3.55
TCGTATAGGTAATACAGGTGAAAGTCGGCATCTA | 2.32 | 2.24 | 0.787 | 1.03 | 0.975 | 0.742 | 0.293 | 0.746 | 1.16 | 0.691
ATCGAAAGGTCGTGAGCTGAGTATACAGAAAGGC | -0.173 | 1.49 | 0.42 | 0.76 | 1.16 | 2.75 | 0.0585 | 3.56 | -0.0844 | 3.76
CGAACTAGGTCATAACAGGACAGTGAAGGATGAT | 7.75 | 8.05 | 5.21 | 4.58 | 2.38 | 2.04 | 0.386 | 2.3 | 0.47 | 3.38
AGTCAAAGTTCACTAGGTAACGTACGATTCAGCT | 3.29 | 5.13 | 1.36 | 1.27 | 3.23 | 4.37 | 3.12 | 3.45 | 1.53 | 4.71

Reference: the supplement of paper PMC6555819
